Drawing on ChEMBL document CHEMBL1961873, “Compounds: GSK PKIS; Assays: Nanosyn kinase panel” (2012), this text covers inhibition for seven molecules.

SMILES strings stand for the structures.

The target in experiment [1] is Leukocyte tyrosine kinase receptor (Homo sapiens) (UniProt P29376). The following applies: at 1 µM.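 Further: each value is the mean inhibition of LTK.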
Experiment [2] addresses Tyrosine-protein kinase Lyn (Homo sapiens) (UniProt P07948). The following applies: at 0.1 µM.
For experiment [3] the target is unchanged. The following applies: at 1 µM.
For experiment [4] the target is unchanged. The following applies: at 0.1 µM. This is another data set of the same source.
The target is the same in experiment [5]. The following applies: at 1 µM. This is another data set of the same source.
For experiment [6], the target named is T1, Tyrosine-protein kinase Mer (Homo sapiens) (UniProt Q12866).
T1 sequence (whole entry): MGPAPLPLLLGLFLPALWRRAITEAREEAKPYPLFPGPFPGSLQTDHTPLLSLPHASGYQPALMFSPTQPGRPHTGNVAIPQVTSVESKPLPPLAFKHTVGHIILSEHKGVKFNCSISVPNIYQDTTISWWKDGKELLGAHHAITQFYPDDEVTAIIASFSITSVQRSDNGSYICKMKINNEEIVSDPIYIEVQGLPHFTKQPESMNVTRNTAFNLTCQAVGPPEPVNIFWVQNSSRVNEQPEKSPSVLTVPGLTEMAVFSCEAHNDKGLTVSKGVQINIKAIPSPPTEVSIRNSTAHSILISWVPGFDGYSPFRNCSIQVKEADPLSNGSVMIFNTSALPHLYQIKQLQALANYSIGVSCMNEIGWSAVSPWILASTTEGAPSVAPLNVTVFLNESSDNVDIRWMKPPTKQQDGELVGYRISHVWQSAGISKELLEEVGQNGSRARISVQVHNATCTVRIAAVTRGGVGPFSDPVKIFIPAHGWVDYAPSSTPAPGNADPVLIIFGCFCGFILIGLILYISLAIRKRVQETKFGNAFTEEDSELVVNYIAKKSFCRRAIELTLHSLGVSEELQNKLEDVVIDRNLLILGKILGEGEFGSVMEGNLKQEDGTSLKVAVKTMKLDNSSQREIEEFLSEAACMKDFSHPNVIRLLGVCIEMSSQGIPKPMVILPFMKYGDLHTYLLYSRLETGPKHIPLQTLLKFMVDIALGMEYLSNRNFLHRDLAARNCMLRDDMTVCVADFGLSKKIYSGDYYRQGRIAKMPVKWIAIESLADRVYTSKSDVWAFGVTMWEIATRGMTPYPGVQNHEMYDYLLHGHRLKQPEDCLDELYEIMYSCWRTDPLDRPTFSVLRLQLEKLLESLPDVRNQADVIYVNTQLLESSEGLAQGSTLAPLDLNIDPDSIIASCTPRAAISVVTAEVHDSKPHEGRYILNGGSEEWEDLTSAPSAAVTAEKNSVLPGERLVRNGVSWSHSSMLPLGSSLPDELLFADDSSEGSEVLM
The following applies: at 0.1 µM.

Experiment [7] concerns the target T1, Tyrosine-protein kinase Mer (Homo sapiens). The following applies: at 1 µM.
Experiment [8] has as its target Hepatocyte growth factor receptor (Homo sapiens) (UniProt P08581). The following applies: at 0.1 µM.
Experiment [9] shares this target. The following applies: at 1 µM.
Experiment [10] deals with T2, Muscle, skeletal receptor tyrosine-protein kinase (Homo sapiens) (UniProt O15146).
T2 sequence (whole entry): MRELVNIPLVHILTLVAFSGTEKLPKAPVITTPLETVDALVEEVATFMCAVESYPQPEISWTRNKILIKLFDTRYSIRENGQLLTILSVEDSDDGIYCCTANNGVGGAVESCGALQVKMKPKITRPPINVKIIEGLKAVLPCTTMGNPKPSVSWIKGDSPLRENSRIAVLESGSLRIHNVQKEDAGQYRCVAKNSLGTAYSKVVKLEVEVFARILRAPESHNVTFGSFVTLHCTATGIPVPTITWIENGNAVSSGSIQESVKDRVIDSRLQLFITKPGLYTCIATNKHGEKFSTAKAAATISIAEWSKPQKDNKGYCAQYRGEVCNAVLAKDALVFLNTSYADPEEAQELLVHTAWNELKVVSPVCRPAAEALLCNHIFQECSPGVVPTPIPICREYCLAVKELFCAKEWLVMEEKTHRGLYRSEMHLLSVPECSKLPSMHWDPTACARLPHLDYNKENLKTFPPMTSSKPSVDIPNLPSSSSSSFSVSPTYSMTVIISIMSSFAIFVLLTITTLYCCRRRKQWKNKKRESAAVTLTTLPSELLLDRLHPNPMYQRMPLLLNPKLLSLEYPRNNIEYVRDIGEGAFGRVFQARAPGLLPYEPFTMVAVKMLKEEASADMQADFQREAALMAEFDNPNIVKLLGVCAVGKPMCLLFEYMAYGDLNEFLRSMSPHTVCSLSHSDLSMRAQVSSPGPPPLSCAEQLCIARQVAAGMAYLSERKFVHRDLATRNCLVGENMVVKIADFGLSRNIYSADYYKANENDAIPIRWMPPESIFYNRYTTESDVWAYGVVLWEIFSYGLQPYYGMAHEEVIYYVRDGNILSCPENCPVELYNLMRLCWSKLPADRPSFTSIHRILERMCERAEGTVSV
The following applies: at 0.1 µM.

The target of experiment [11] is T2, Muscle, skeletal receptor tyrosine-protein kinase (Homo sapiens). The following applies: at 1 µM.
Experiment [12] addresses Platelet-derived growth factor receptor alpha (Homo sapiens) (UniProt P16234). The following applies: at 0.1 µM.
The target is the same in experiment [13]. The following applies: at 1 µM.
The test system of experiment [14] is Platelet-derived growth factor receptor alpha (Homo sapiens), P16234 [D842V]. The following applies: at 0.1 µM.
For experiment [15] the test system is unchanged. The following applies: at 1 µM.
Experiment [16] deals with Platelet-derived growth factor receptor alpha (Homo sapiens), P16234 [T674I]. The following applies: at 0.1 µM.
Experiment [17] shares this test system. The following applies: at 1 µM.
The test system of experiment [18] is Platelet-derived growth factor receptor alpha (Homo sapiens), P16234 [V561D]. The following applies: at 0.1 µM.
For experiment [19] the test system is unchanged. The following applies: at 1 µM.
Experiment [20] has as its target Platelet-derived growth factor receptor beta (Homo sapiens) (UniProt P09619). The following applies: at 0.1 µM.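 Further: reported value is the mean percent inhibition of the kinase.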

Sequence of Tyrosine-protein kinase Lyn (Homo sapiens) (P07948 2-512 limits assumed): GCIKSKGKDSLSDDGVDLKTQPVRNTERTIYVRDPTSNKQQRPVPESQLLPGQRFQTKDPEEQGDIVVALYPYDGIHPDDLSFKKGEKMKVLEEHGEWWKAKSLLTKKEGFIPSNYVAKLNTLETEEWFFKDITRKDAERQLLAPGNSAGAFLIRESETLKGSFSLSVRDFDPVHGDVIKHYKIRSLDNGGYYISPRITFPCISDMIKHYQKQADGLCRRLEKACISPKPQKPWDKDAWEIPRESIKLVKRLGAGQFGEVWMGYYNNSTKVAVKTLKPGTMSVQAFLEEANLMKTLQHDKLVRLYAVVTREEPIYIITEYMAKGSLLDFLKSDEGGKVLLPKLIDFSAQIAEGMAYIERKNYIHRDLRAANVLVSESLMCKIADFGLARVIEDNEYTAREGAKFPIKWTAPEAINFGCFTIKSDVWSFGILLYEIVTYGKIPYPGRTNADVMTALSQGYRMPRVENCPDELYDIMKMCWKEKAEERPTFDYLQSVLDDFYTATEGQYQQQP
Sequence of Platelet-derived growth factor receptor beta (Homo sapiens) (P09619 whole entry): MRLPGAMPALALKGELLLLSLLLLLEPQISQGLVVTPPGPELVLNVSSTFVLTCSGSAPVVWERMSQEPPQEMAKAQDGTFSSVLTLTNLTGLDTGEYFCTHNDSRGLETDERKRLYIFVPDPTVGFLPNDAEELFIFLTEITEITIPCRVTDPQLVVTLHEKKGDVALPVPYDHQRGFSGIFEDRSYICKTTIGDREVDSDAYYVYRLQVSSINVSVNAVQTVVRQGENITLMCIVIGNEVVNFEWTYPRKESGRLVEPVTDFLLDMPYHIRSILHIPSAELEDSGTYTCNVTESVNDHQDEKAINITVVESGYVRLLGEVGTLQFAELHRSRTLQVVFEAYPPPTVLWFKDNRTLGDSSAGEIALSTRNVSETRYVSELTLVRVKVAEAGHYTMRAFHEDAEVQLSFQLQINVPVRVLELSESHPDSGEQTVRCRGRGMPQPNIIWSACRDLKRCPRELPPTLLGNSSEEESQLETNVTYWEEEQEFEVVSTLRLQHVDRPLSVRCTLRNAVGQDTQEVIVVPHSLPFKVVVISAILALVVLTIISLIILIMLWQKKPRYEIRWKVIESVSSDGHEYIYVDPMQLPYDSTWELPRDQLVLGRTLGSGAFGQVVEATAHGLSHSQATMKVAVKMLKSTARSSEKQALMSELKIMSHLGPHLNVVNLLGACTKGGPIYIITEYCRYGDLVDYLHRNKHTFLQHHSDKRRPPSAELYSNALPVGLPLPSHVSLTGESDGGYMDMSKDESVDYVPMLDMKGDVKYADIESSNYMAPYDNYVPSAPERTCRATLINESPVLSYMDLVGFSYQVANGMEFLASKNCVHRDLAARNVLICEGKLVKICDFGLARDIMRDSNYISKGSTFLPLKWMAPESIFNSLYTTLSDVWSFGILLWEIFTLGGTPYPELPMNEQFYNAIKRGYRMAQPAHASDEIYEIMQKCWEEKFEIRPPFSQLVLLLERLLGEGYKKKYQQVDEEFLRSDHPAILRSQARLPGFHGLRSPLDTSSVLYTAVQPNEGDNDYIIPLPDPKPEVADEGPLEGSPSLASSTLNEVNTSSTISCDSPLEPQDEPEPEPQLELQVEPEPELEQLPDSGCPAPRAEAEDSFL
Sequence of Platelet-derived growth factor receptor alpha (Homo sapiens) (P16234 whole entry): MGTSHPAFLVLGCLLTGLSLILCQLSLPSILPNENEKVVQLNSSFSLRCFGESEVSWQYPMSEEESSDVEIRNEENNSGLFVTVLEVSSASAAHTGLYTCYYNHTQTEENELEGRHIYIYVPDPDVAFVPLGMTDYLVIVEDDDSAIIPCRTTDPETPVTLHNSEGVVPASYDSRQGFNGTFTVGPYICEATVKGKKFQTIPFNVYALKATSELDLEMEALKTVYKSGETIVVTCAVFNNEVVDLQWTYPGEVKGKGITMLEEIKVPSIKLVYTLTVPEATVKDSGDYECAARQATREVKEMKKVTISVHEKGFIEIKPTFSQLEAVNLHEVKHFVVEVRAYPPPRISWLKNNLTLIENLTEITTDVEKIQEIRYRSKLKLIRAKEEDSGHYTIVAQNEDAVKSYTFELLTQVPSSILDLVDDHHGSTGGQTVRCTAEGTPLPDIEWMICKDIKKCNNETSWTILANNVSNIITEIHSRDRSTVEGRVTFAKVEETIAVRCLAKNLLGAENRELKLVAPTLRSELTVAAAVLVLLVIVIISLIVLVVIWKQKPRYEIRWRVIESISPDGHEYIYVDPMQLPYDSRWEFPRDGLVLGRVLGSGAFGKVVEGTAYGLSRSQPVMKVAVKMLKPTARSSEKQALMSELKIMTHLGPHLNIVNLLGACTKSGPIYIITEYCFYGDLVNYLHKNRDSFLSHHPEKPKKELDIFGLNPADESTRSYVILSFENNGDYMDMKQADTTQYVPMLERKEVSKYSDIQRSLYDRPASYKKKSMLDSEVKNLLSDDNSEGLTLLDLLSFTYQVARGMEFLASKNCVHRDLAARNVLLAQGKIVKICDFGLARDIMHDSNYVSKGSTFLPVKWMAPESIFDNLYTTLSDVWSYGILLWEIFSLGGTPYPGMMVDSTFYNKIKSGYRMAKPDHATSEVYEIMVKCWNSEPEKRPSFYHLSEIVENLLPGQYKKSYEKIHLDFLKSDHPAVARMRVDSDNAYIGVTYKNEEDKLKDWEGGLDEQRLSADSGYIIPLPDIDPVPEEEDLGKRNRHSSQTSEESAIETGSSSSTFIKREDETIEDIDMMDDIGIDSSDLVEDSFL
Sequence of Platelet-derived growth factor receptor alpha (Homo sapiens), P16234 [T674I] (P16234 whole entry T674I): as the sequence (P16234 whole entry) above, with T674I counted along it
Sequence of Platelet-derived growth factor receptor alpha (Homo sapiens), P16234 [D842V] (P16234 whole entry D842V): as the sequence (P16234 whole entry) above, with D842V counted along it

A word on the inhibition: it is the relative decrease from the control value, in per cent. In the case of `OCc1ccc(-c2nc(-c3ccccn3)c(-c3ccc4c(c3)OCO4)[nH]2)cc1`, the inhibition in experiment [1] was determined as 4.28%; in [2], 6.03%; in [3], 6.58%; in experiment [4], 3.09%; in experiment [5], 3.31%; in [6], 0.75%. The inhibition in experiment [7] stood at 1.08%; in experiment [8], 11.7%; in experiment [9], 8.92%; in experiment [10] it was 3.11%; in [11], 3.91%; in [12], 9.57%. Further, the inhibition in [13] was 12.2%; in [14] it was 4.62%; in [15], 6.61%; in experiment [16], 6.55%; in experiment [17] it was 6.47%; in experiment [18], 3.57%. Besides, the figures for the inhibition in experiment [19] and in [20] were 7.37% and 4.87%, respectively.

As to `Nc1ccc(C#Cc2cncnc2Nc2ccc(OCc3cccc(F)c3)c(Cl)c2)cc1`, the inhibition was 3.27% in [1]; 3.52% in [2]; 4.42% in [3]; 3.04% in experiment [4]; 3.28% in experiment [5]; 1.5% in experiment [6]. Moreover, the inhibition in experiment [7] is 2.05%; in experiment [8], 1.74%; in experiment [9] it was 3.8%; in experiment [10], -0.05%; in experiment [11], -0.75%; in experiment [12] it was 3.02%. Also, the inhibition was 5.52% in [13]; 2.77% in [14]; 2.86% in [15]; 3.22% in [16]; 5.56% in [17]; 1.6% in [18]. Also, the inhibition was 3.26% in experiment [19] and 3.04% in [20].

Regarding `COc1cc(/C=N/Nc2ncnc3c2cnn3C(C)C)ccc1O`, the inhibition came out at 3.76% in [1]; 15.2% in [2]; 58.5% in experiment [3]; 11.2% in experiment [4]; 52.7% in experiment [5]; 3.4% in experiment [6]. The inhibition turned out to be 20.7% in experiment [7]; 4.44% in experiment [8]; 5.86% in [9]; 11.6% in experiment [10]; 53.2% in [11]; 17.4% in experiment [12]. Besides, the inhibition in experiment [13] was 64.7%; in experiment [14], 13.3%; in [15], 61.1%; in experiment [16], 3.82%; in [17], 4.12%; in experiment [18], 12.3%. Also, the inhibition in [19] is 54.8%; in experiment [20] it was 8.52%.

As to `CN(C)C(=O)O[C@@H]1CN[C@@H](C#Cc2cc3ncnc(Nc4ccc(OCc5cccc(F)c5)c(Cl)c4)c3s2)C1`, the inhibition in experiment [1] is 0.68%; in experiment [2], 0.77%; in [3], 2.73%; in experiment [4], 0.28%; in [5], 1.62%; in experiment [6], -0.95%. Also, the inhibition in experiment [7] was 2.89%; in [8], 5.31%; in experiment [9], 0.32%; in experiment [10] it was -0.25%; in [11] it was 1.14%; in experiment [12] it was 3.88%. For the same molecule, the inhibition stood at 7.94% in experiment [13]; 0.63% in [14]; 1.66% in experiment [15]; 1% in experiment [16]; 0.01% in [17]; 0.98% in experiment [18]. Besides, the inhibition was determined as 5.29% in experiment [19] and 5.61% in [20].

`COc1cccc(-n2ncc3c(N/N=C/c4ccc(C)cc4)ncnc32)c1`: the inhibition in experiment [1] turned out to be 8.61%; in [2] it was 9.2%; in experiment [3] it was 23.2%; in experiment [4], 5.91%; in [5], 18.6%; in [6] it was 2.65%. For the same molecule, the inhibition in [7] is 4.53%; in experiment [8] it was -2.1%; in [9], 7.4%; in experiment [10] it was 6.89%; in [11], 13%; in experiment [12], 8.78%. Also, the inhibition in [13] stood at 23.2%; in experiment [14], 6.24%; in [15] it was 24.4%; in experiment [16], 4.6%; in experiment [17], 17.1%; in experiment [18], 7.1%. The figures for the inhibition in [19] and in [20] were 25.9% and 7.34%, respectively.

On to `NS(=O)(=O)c1ccc(NC=C2C(=O)Nc3ccc4ncsc4c32)cc1`, for which the inhibition in experiment [1] came out at 17.3%; in experiment [2], 11.5%; in experiment [3], 47.1%; in experiment [4] it was 7.96%; in experiment [5] it was 40.9%; in experiment [6], 3.9%. In addition, the inhibition is 16.3% in experiment [7]; 18.8% in experiment [8]; 62.2% in [9]; 23.7% in experiment [10]; 73% in experiment [11]; 69.8% in experiment [12]. For the same molecule, the inhibition amounted to 91.4% in experiment [13]; 75.9% in experiment [14]; 95% in experiment [15]; 29.3% in experiment [16]; 90% in experiment [17]; 68% in experiment [18]. The values for the inhibition in [19] and in experiment [20] were 94.9% and 73.2%, respectively.

Consider `CCn1c(-c2nonc2N)nc2ccc(F)cc21`, for which the inhibition was determined as 5.25% in experiment [1]; 7.21% in experiment [2]; 9.59% in experiment [3]; 3.75% in [4]; 5.9% in experiment [5]; 1.51% in experiment [6]. Besides, the inhibition in [7] was determined as 3.19%; in [8] it was 8.56%; in [9], 9.65%; in experiment [10], 2.27%; in experiment [11], 3.46%; in experiment [12], 9.43%. In addition, the inhibition in [13] came to 8.14%; in [14], 3.01%; in [15], 3.62%; in [16], 8.13%; in [17] it was 10.2%; in experiment [18] it was 5.36%. Further, the inhibition is 2.86% in experiment [19] and 5.06% in [20].
